Results: PubChem BioAssay (EPA / NIEHS)
Activity calls are given as the source filed them. How the source made its calls: active means hit-call score of the fitted dose curve at least 0.9, where 1 is the maximum; inactive means score below 0.9.

Read-out: Pselectin, SELP (gene 6403)
Assay: BSK_4H_Pselectin: BioMAP Diversity Plus: 4H Assay for Pselectin Biomarker Activity (AID 2283026)
Conditions: primary human endothelial cells (HUVEC); actives raise or lower the signal
Outline: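 ELISA of surface P-selectin on HUVEC, 24 h after dosing, with parallel SRB staining (0.1% after 10% TCA fixation, 560 nm) for overt cytotoxicity. Activity fitted in both directions relative to DMSO.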

| Compound | outcome | AC50 |
| --- | --- | --- |
| NCCOCCOCCN | inactive | – |
| S=c1[nH]c2ccccc2s1 | inactive | – |
| O=C(N[C@@H](c1ccccc1)[C@@H]1CCCCN1)c1cccc(C(F)(F)F)c1Cl | – | 20 µM (active) |
| O=C1CCCCC1 | inactive | – |
| Cc1ccc(C(C)(C)C)c(O)c1 | inactive | – |
| CCN(CC)CCOc1ccc(C(=C(Cl)c2ccccc2)c2ccccc2)cc1 | – | 8.24 µM (active) |
| CC(=O)[C@@]1(O)CC[C@H]2[C@@H]3CCC4=CC(=O)CC[C@]4(C)[C@H]3CC[C@@]21C | inactive | – |
| CCCCC(CC)CO (configuration not stated) | inactive | – |
| CC(=O)O[C@]1(C(C)=O)CC[C@H]2[C@@H]3C=C(Cl)C4=CC(=O)[C@@H]5C[C@@H]5[C@]4(C)[C@H]3CC[C@@]21C | inactive | – |
| COc1ccc(OC(F)(F)F)cc1CN[C@H]1CCCN[C@H]1c1ccccc1 | inactive | – |
| CC(COCC(C)OC(=O)c1ccccc1)OC(=O)c1ccccc1 (configuration not stated) | inactive | – |
| Cc1occc(=O)c1O | inactive | – |
| O=C(O)c1[nH]n(-c2ccc(S(=O)(=O)O)cc2)c(=O)c1N=Nc1ccc(S(=O)(=O)O)cc1 | inactive | – |

Read-out: not listed separately
Assay: BSK_4H_SRB: Viability Assessment in the BioMAP Diversity Plus: 4H Assay (AID 2283027);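 further: cells exposed to compound for 24 h before staining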;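 on AC50: curves fitted both ways versus DMSO so AC50 may be loss or gain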
Conditions: primary human endothelial cells (HUVEC)
Outline: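 Cytotoxicity readout: sulforhodamine B (0.1%) staining of total protein after 10% TCA fixation, measured at 560 nm in human umbilical vein endothelium at 24 h. DMSO set the baseline; fitting was bidirectional.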

| Compound | outcome | AC50 |
| --- | --- | --- |
| CS(=O)(=O)c1ccc([C@@H](C[C@H]2CCC(=O)C2)C(=O)Nc2cnccn2)cc1Cl | inactive | – |
| O=C(O)CN(CC(=O)O)CC(=O)O | inactive | – |
| CC1(C)C(=O)NC(=O)N1CO | inactive | – |
| CC(C)c1cccc(C(C)C)c1NC(=O)NS(=O)(=O)c1cc(C(C)(C)O)co1 | inactive | – |
| CCCC(=O)O | inactive | – |
| C=CCCCCCCCCCCCC | inactive | – |
| CCCCC(CC)COP(=O)(OCC(CC)CCCC)OCC(CC)CCCC (configuration not stated) | – | 20 µM (active) |
| NC1CCCCC1 | inactive | – |
| CC(=O)CC(c1ccccc1)c1c(O)c2ccccc2oc1=O (configuration not stated) | inactive | – |
| C=CCc1ccc(OC)c(OC)c1 | inactive | – |
| CC(C)OC(=O)C(C)(C)Oc1ccc(C(=O)c2ccc(Cl)cc2)cc1 | inactive | – |
| CCCCCCCCCC[N+](C)(C)[O-] | inactive | – |
| CCCCCCCC(=O)OC | inactive | – |
| Oc1ccc(O)cc1 | inactive | – |
| CSc1ccc(Oc2ccc(S(N)(=O)=O)cc2CN(C)C)cc1C | inactive | – |
| CCc1cc(C2=C(C(=O)O)N(c3ccccc3C(F)(F)F)S(=O)(=O)c3ccccc32)cc2c1OCO2 | inactive | – |
| NCCOCCOCCN | inactive | – |
| S=c1[nH]c2ccccc2s1 | inactive | – |
| O=C(N[C@@H](c1ccccc1)[C@@H]1CCCCN1)c1cccc(C(F)(F)F)c1Cl | inactive | – |
| O=C1CCCCC1 | inactive | – |
| Cc1ccc(C(C)(C)C)c(O)c1 | inactive | – |
| CCN(CC)CCOc1ccc(C(=C(Cl)c2ccccc2)c2ccccc2)cc1 | – | 13.1 µM (active) |
| CC(=O)[C@@]1(O)CC[C@H]2[C@@H]3CCC4=CC(=O)CC[C@]4(C)[C@H]3CC[C@@]21C | inactive | – |
| CCCCC(CC)CO (configuration not stated) | inactive | – |
| CC(=O)O[C@]1(C(C)=O)CC[C@H]2[C@@H]3C=C(Cl)C4=CC(=O)[C@@H]5C[C@@H]5[C@]4(C)[C@H]3CC[C@@]21C | inactive | – |
| COc1ccc(OC(F)(F)F)cc1CN[C@H]1CCCN[C@H]1c1ccccc1 | – | 14.3 µM (active) |
| CC(COCC(C)OC(=O)c1ccccc1)OC(=O)c1ccccc1 (configuration not stated) | inactive | – |
| Cc1occc(=O)c1O | inactive | – |
| O=C(O)c1[nH]n(-c2ccc(S(=O)(=O)O)cc2)c(=O)c1N=Nc1ccc(S(=O)(=O)O)cc1 | inactive | – |
